PubChem BioAssay (Tox21)
Inconclusive results are not listed. Where a call stands in place of a potency, no number is given. More than one record can exist for a structure, and the calls need not agree. Calls of active or inactive are those of the source. Unless noted, calls come from the whole dose curve.

Legend:
[1] = Nuclear factor erythroid 2-related factor 2/antioxidant responsive element (Nrf2/ARE) small molecule agonists: luciferase reporter gene qHTS assay in human keratinocytes (AID 1919969); note: nearly all actives have a fitted effect of over 35% in size; note: potency is the fitted concentration of half-maximal effect
[2] = molecular target: Gonadotropin-releasing hormone receptor (Homo sapiens) (UniProt P30968); assay: Human gonadotropin-releasing hormone receptor (GnRHR) small molecule agonists, calcium flux assay in GnRHR-HEK293 cells (AID 1920063); note: nearly all actives have a fitted effect of over 35% in size; note: potency is the fitted concentration of half-maximal effect
How it was run: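 Calcium flux, agonist mode, human GnRHR stably integrated in HEK293; dye 1 h at 37 C before compound; Ex/Em=480/540 kinetic read, 3 min; 15 concentrations, triplicate.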

[3] = molecular target: KiSS-1 receptor (Homo sapiens) (UniProt Q969F8); assay: Human kisspeptin (KISS1R) small molecule agonists, calcium flux assay in KISS1R-HEK293 cells (AID 1920064; active = well fitted activation curve with a large enough effect in the repeat runs; note: potency is the fitted concentration of half-maximal effect)
How it was run: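 Triplicate 15-concentration series were applied to dye-loaded human KISS1R HEK293 cells, and agonist-evoked calcium fluorescence was captured for 3 min.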

[4] = G protein-coupled receptor (GPCR) small molecule agonists, calcium flux assay: HEK293 wild type cell line counter screen (AID 1920065)
How it was run: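 Non-specific calcium responders were flagged by adding DMSO-dissolved compounds to dye-loaded cells and reading 480/540 nm fluorescence each second for 3 min; ATP served as positive control.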

[5] = p53 small molecule agonists, cell-based qHTS assay with rat liver microsomes: qHTS cell viability counter screen (AID 1963580); note: nearly all actives have a fitted effect of over 45% in size
How it was run: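 Cytotoxicity counter screen: intracellular ATP read by CellTiter-Glo luminescence in the p53 reporter wells. HCT-116 p53RE-bla cells were treated for 16 h at 37 C alongside rat liver microsomes and NADPH, each 0.5 mg/mL final.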

[6] = molecular target: 5-hydroxytryptamine receptor 2A (Homo sapiens) (UniProt P28223); assay: 5-hydroxytryptamine receptor 2A (HTR2A) small molecule agonists, cell-based qHTS assay (AID 1963587); note: nearly all actives have a fitted effect of over 30% in size; note: potency is the fitted concentration of half-maximal effect
How it was run: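 Kinetic calcium-flux fluorescence (2 min, 1 sec intervals) after compound addition in agonist mode. HTR2A-CHO cells were cultured 18 h, then dye-loaded 1 h at 37 C.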

[7] = molecular target: Muscarinic acetylcholine receptor M1 (Homo sapiens) (UniProt P11229); assay: Cholinergic receptor muscarinic 1 (CHRM1) small molecule antagonists, cell-based qHTS assay (AID 1963588); note: nearly all actives have a fitted effect of over 40% in size
How it was run: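 Compounds were tested at 15 concentrations in three independent runs. Dye-loaded CHRM1-CHO cells were exposed 5 min at room temperature before stimulation by acetylcholine added at 50nM. Intracellular calcium was read kinetically on FDSS for 3 min.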

[8] = molecular target: Muscarinic acetylcholine receptor M1 (Homo sapiens) (UniProt P11229); assay: Cholinergic receptor muscarinic 1 (CHRM1) small molecule agonists, cell-based qHTS assay (AID 1963589); note: nearly all actives have a fitted effect of over 35% in size; note: potency is the fitted concentration of half-maximal effect
How it was run: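 qHTS, 15-point titration, 3 independent runs: compounds pin-transferred onto dye-loaded CHRM1-CHO cells (human M1), calcium fluorescence followed every second to detect agonism.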

[9] = p53 small molecule agonists, cell-based qHTS assay with human liver microsomes: qHTS cell viability counter screen (AID 1963579); note: nearly all actives have a fitted effect of over 45% in size; note: potency is the fitted concentration of half-maximal effect
How it was run: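 Metabolically activated exposure: compounds, human liver microsomes and NADPH (0.5 mg/mL final apiece) were added to p53RE-bla cells seeded 5 h earlier, left 16 h at 37 C, and then assessed for viability by CellTiter-Glo luminescence.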

[10] = p53 small molecule agonists, cell-based qHTS assay: qHTS cell viability counter screen (AID 1963581); note: nearly all actives have a fitted effect of over 45% in size; note: potency is the fitted concentration of half-maximal effect
How it was run: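 Multiplexed with the reporter read, a CellTiter-Glo step (30 min, room temperature) gauges ATP-based viability of HCT-116 p53RE-bla cells after 16 h compound incubation at 37 C.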

[11] = molecular target: Beta-2 adrenergic receptor (Homo sapiens) (UniProt P07550); assay: Adrenergic beta2 receptor (ADRB2) small molecule antagonists, cell-based qHTS assay (AID 1963592); note: nearly all actives have a fitted effect of over 50% in size; note: potency is the fitted concentration of half-maximal effect
How it was run: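 Assay format: CHO-ADRB2 cells, 18-20hr seeding at 37C/5% CO2, then compound plus 1nM isoproterenol agonist mix for 0.5hr RT. Homogeneous time-resolved fluorescence cAMP detection after 1hr, expressed as 665/615 nm ratio.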

[12] = molecular target: Beta-2 adrenergic receptor (Homo sapiens) (UniProt P07550); assay: Adrenergic beta2 receptor (ADRB2) small molecule agonists, cell-based qHTS assay (AID 1963593);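 note: CHO cells stably overexpressing human ADRB2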
How it was run: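 CHO cells stably over-expressing ADRB2 were plated overnight at 37C, then dosed with compounds plus a stimulation mix containing 100uM IBMX and 25uM Ro-20-1724 for 0.5hr at room temperature. cAMP was measured by HTRF competition, 1hr.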

[13] = molecular target: D(2) dopamine receptor (Homo sapiens) (UniProt P14416); assay: Dopamine D2 receptor (DRD2) small molecule agonists, cell-based qHTS assay (AID 1963594); note: nearly all actives have a fitted effect of over 35% in size
How it was run: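 cAMP accumulation in DRD2-HEK293 cells measured by HTRF after 1 h detection; compounds added 10 min before NKH477 (200nM […]) forskolin-analogue stimulation, 30 min at room temperature, with Ro20-1724 present at 0.1 mM final.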

[14] = molecular target: D(2) dopamine receptor (Homo sapiens) (UniProt P14416); assay: Dopamine D2 receptor (DRD2) small molecule antagonists, cell-based qHTS assay (AID 1963595; active = well fitted inhibition curve with a large enough effect in the signal ratio in the repeat runs, with a control signal flat; the % refers to the signal ratio; note: potency is the fitted concentration of half-maximal effect)
How it was run: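 Cells were plated and grown for 24 h at 37 °C. Ro20-1724 (0.1 mM final) went in first, then compound for 10 min. NKH477 (200 nM) with quinpirole (12 nM) followed for 30 min at RT, then HTRF detection reagents for 1 h.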

[15] = molecular target: 5-hydroxytryptamine receptor 2A (Homo sapiens) (UniProt P28223); assay: 5-hydroxytryptamine receptor 2A (HTR2A) small molecule antagonists, cell-based qHTS assay (AID 1963586); note: nearly all actives have a fitted effect of over 45% in size; note: potency is the fitted concentration of half-maximal effect
How it was run: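 CHO cells stably expressing human HTR2A were plated for 18 h at 37 C, then loaded with calcium dye for 1 h. Compounds were preincubated 5 min at room temperature before DOI (4 nM solution) was added. Kinetic fluorescence was read for 3 min.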

[16] = cAMP Responsive Elements (CRE) small molecule antagonists, cell-based qHTS assay (AID 1963591; active = well fitted inhibition curve with a large enough effect in the signal ratio in the repeat runs, not every such curve was filed as active; the % refers to the signal ratio; note: potency is the fitted concentration of half-maximal effect)
How it was run: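 Fluorescence intensity from cleaved LiveBLAzer B/G substrate (2 h, room temperature) quantified CRE-bla activity in HEK 293T cells exposed 3 h to compound with 0.25 uM final NKH477.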

[17] = cAMP Responsive Elements (CRE) small molecule agonists, cell-based qHTS assay (AID 1963590)
How it was run: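 Quantitative HTS for CRE agonists: HEK 293T CRE-bla cells, overnight plating, 3 h compound incubation at 37 C/5% CO2, then 2 h room-temperature LiveBLAzer B/G FRET substrate loading.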

[18] = p53 small molecule agonists, cell-based qHTS assay with rat liver microsomes (AID 1963578)
How it was run: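 Agonist mode in p53RE-bla reporter cells, with compounds co-incubated 16 h at 37 C alongside 0.5 mg/mL rat liver microsomes and 0.5 mg/mL NADPH (final), followed by a 2 h LiveBLAzer detection step.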

[19] = p53 small molecule agonists, cell-based qHTS assay (AID 1963582; active = well fitted activation curve with a large enough effect in the signal ratio in the repeat runs, not every such curve was filed as active; the % refers to the signal ratio; note: potency is the fitted concentration of half-maximal effect)
How it was run: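 Beta-lactamase reporter cells (p53RE-bla) treated with compounds for 16 h at 37 C; FRET substrate, 2 h, room temperature; fluorescence intensity.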

[20] = p53 small molecule agonists, cell-based qHTS assay with human liver microsomes (AID 1963577);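 note: p53 response element beta-lactamase reporter cells with liver microsomes plus NADPH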
How it was run: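 In this qHTS, p53 response-element beta-lactamase cells receive test compound together with a microsome/NADPH activating system (0.5 mg/mL final each) and are incubated 16 h at 37 C before LiveBLAzer fluorescence detection.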

D(2) dopamine receptor (Homo sapiens), sequence (P14416 whole entry, looked up): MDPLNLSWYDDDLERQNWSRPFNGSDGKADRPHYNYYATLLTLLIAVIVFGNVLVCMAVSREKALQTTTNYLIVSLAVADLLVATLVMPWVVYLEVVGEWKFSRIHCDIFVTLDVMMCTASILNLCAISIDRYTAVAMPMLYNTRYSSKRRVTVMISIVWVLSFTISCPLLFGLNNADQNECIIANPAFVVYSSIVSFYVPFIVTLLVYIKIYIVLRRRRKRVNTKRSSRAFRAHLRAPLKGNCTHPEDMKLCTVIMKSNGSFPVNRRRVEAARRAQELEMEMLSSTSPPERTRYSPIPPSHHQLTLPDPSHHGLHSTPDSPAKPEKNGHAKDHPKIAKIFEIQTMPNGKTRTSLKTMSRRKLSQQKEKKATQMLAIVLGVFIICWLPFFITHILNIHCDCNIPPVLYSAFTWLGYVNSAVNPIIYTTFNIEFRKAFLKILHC
Beta-2 adrenergic receptor (Homo sapiens), sequence (P07550 whole entry, looked up): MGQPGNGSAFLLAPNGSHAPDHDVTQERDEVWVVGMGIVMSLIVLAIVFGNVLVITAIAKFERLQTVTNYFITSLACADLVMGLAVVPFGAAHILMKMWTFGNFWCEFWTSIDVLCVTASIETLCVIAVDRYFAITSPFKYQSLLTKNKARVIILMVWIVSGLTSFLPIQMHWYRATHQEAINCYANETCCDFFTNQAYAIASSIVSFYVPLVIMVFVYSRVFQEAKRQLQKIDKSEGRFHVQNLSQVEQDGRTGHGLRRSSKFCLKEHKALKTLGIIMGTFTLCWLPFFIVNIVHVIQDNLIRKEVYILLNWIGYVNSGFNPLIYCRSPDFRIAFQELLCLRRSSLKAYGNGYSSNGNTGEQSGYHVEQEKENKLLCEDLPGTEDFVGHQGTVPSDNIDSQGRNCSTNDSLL
Muscarinic acetylcholine receptor M1 (Homo sapiens), sequence (P11229 whole entry, looked up): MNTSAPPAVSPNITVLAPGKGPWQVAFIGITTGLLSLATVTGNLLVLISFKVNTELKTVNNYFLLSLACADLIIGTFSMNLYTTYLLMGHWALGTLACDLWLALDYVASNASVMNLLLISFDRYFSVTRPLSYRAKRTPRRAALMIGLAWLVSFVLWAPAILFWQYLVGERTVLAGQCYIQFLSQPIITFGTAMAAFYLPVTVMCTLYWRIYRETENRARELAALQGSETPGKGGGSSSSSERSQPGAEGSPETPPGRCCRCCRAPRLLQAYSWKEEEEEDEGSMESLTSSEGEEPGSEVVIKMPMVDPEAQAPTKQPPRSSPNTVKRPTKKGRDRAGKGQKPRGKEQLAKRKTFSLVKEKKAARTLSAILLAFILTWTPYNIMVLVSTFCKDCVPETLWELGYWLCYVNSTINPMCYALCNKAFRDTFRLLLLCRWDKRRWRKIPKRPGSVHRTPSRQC
KiSS-1 receptor (Homo sapiens), sequence (Q969F8 whole entry, looked up): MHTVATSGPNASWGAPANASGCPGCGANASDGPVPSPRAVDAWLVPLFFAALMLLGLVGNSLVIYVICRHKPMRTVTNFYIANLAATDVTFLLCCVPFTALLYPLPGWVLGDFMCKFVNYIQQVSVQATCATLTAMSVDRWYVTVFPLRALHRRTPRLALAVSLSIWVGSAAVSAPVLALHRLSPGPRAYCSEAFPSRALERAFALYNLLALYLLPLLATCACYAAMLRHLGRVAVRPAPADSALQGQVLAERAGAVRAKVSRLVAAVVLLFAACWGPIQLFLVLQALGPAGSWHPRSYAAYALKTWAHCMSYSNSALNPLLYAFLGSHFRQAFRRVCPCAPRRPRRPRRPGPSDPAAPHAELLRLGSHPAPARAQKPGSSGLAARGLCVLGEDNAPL
5-hydroxytryptamine receptor 2A (Homo sapiens), sequence (P28223 whole entry, looked up): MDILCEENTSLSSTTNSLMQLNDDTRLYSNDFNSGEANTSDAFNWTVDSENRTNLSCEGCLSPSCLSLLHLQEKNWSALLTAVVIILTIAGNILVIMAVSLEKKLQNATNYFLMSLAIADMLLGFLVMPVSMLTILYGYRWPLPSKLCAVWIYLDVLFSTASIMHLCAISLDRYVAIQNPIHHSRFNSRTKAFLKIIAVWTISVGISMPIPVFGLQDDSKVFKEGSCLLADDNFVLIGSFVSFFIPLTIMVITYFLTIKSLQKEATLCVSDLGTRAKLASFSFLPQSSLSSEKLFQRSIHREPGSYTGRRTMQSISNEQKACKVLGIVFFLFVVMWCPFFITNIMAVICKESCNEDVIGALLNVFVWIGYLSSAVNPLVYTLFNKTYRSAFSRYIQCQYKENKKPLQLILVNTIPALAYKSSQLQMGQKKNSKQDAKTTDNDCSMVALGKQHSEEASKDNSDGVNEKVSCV
Gonadotropin-releasing hormone receptor (Homo sapiens), sequence (P30968 whole entry, looked up): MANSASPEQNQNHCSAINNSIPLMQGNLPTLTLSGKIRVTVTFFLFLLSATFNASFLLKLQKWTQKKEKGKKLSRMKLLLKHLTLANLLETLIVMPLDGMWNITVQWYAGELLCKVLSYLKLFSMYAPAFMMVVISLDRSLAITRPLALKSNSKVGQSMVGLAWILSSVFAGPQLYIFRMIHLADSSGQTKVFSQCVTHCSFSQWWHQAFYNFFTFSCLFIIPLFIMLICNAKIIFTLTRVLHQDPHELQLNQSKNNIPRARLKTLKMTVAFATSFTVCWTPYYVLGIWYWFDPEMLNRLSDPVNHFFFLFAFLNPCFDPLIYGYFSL

| SMILES | Potency [1] | Potency [2] | Potency [3] | Potency [4] | Potency [5] | Potency [6] | Potency [7] | Potency [8] | Potency [9] | Potency [10] | Potency [11] | Potency [12] | Potency [13] | Potency [14] | Potency [15] | Potency [16] | Potency [17] | Potency [18] | Potency [19] | Potency [20] |
| --- | --- | --- | --- | --- | --- | --- | --- | --- | --- | --- | --- | --- | --- | --- | --- | --- | --- | --- | --- | --- |
| Nc1ccc(O)c([N+](=O)[O-])c1 | 19.3 µM (active) | inactive | inactive | inactive | inactive | inactive | inactive | inactive | – | – | – | – | – | – | – | – | – | – | – | – |
| Cc1ccc(-c2cc(C(F)(F)F)nn2-c2ccc(S(N)(=O)=O)cc2)cc1 | inactive | inactive | inactive | inactive | – | – | – | – | inactive | inactive | 60.9 µM (active) | inactive | inactive | 60.9 µM (active) and inactive | – | – | – | – | – | – |
| NC(N)=NN=C(/C=C/c1ccc([N+](=O)[O-])o1)/C=C/c1ccc([N+](=O)[O-])o1 | 6.68 µM (active) | inactive | inactive | inactive | inactive | inactive | inactive | inactive | – | 17.8 µM (active) | inactive | – | inactive | inactive | inactive | 29.8 µM (active) | – | – | – | – |
| CCCCCCOc1ccc(O)cc1 | 21.7 µM (active) | inactive | inactive | inactive | – | inactive | inactive | inactive | inactive | – | inactive | – | inactive | 48.6 µM (active) | inactive | – | – | – | – | – |
| CCC1=C[C@@H]2CN(C1)Cc1c([nH]c3ccccc13)[C@@](C(=O)OC)(c1cc3c(cc1OC)N(C)[C@H]1[C@@](O)(C(=O)OC)[C@H](OC(C)=O)[C@]4(CC)C=CCN5CC[C@]31[C@@H]54)C2 | 0.376 µM (active) | inactive | inactive | inactive | – | – | – | – | – | – | inactive | inactive | inactive | inactive | – | – | – | – | – | – |
| CC(C)c1nc(CN(C)C(=O)N[C@H](C(=O)N[C@@H](Cc2ccccc2)C[C@H](O)[C@H](Cc2ccccc2)NC(=O)OCc2cncs2)C(C)C)cs1 | inactive | inactive | inactive | inactive | – | – | – | – | inactive | inactive | inactive | – | – | inactive | – | – | – | – | – | – |
| Fc1ccccc1 | inactive | inactive | inactive | inactive | inactive | – | inactive | inactive | inactive | – | inactive | inactive | inactive | inactive | – | inactive | inactive | – | – | – |
| COc1cc(Cl)ccc1Oc1ccc(Cl)cc1Cl | 14.9 µM (active) | inactive | inactive | – | inactive | inactive | inactive | inactive | inactive | inactive | inactive | – | inactive | inactive | inactive | inactive | – | – | – | – |
| CCc1oc2ccccc2c1C(=O)c1cc(Br)c(O)c(Br)c1 | inactive | inactive | inactive | inactive | inactive | – | – | – | – | inactive | inactive | – | inactive | inactive | – | inactive | inactive | – | – | – |
| Nc1ccc(N=Nc2ccc(N)cc2)cc1 | inactive | inactive | inactive | – | inactive | inactive | inactive | inactive | inactive | inactive | inactive | – | inactive | inactive | inactive | inactive | inactive | inactive | inactive | – |
| Cc1cc2nc3ccc(=[N+](C)C)cc-3sc2cc1N | 2.37 µM (active) | inactive | inactive | inactive | – | inactive | inactive | inactive | 11.2 µM (active) | – | – | – | – | – | inactive | inactive | inactive | – | – | – |
| CCCCCCCCS(=O)C(C)Cc1ccc2c(c1)OCO2 (centres undefined) | inactive | inactive | inactive | – | – | – | inactive | inactive | inactive | – | inactive | inactive | inactive | inactive | – | – | – | inactive | – | inactive |
| COc1ccc(-c2nc3ccc(C4=NNC(=O)CC4C)cc3[nH]2)cc1 (centres undefined) | inactive | inactive | inactive | inactive | – | inactive | inactive | inactive | – | – | inactive | inactive | – | – | 0.23 µM (active) | – | – | – | – | – |
| CCCC(=O)OC[C@@H](OC(=O)CCC)[C@@H](OC(=O)CCC)[C@H](Cn1c2nc(=O)[nH]c(=O)c-2nc2cc(C)c(C)cc21)OC(=O)CCC | inactive | 7.56 µM (active) | 16.9 µM (active) | – | – | 23.9 µM (active) | inactive | 19 µM (active) | inactive | inactive | inactive | – | inactive | inactive | inactive | – | – | – | – | inactive |
| CC1=C(/C=C/C(C)=C/C=C/C(C)=C\C=O)C(C)(C)CCC1 | 64.9 µM (active) | inactive | inactive | – | – | inactive | inactive | inactive | – | inactive | inactive | – | inactive | inactive | inactive | – | – | inactive | – | inactive |
| NC(=O)c1ccccc1C(N)=O | 68.9 µM (active) | inactive | inactive | – | inactive | inactive | inactive | – | inactive | – | inactive | – | inactive | inactive | inactive | inactive | inactive | inactive | 45.9 µM (active) | inactive |
| CN(C)[C@@H]1C(=O)C(C(N)=O)=C(O)[C@@]2(O)C(=O)C3=C(O)c4c(O)ccc(Cl)c4[C@@H](O)[C@H]3C[C@@H]12 | inactive | inactive | inactive | inactive | inactive | inactive | inactive | inactive | – | inactive | inactive | inactive | – | inactive | inactive | – | – | – | – | – |
